# Source: PubChem BioAssay AID651706 (NMMLSC, 2012)
# The campaign covered roughly 2,300 compounds. About 55 (2%) were called active.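 Rule for the calls: active = share of green or green-and-red cells above 9 and 9% in run 1 or 4 and 3% in run 2; inactive = the rest, inconclusive results apart.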 Only a sample is shown.
# Assay: inducers of myeloid progenitor differentiation, confirmation, cell-based, GFP/Mac1 flow cytometry, cherry pick 01 (AID 651706);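 for differentiation response: plate controls were double positive share in DMSO wells for no effect and share in positive control wells for full effect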;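 for double positive cells: share of live cells carrying both lysozyme GFP and MAC1 staining after four days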
# Conditions: ER-HoxA9 myeloid progenitors, stronger effect = higher value; differentiation response: GFP/Mac1 double-positive flow; double positive cells: measured here: percent double positive cells
Compound,differentiation response,double positive cells [%]
CC(C)CC(COCc1ccc(Cl)cc1)N1CCN(C(=O)c2ccc(C(F)(F)F)cc2)CCC1=O (stereo not given),2.15% (inactive),1.95
O=C(CN(c1ccccc1)S(=O)(=O)c1ccc(Cl)cc1)Nc1ccccc1C(=O)N1CCCC1,2.2% (inactive),1.4
COc1ccccc1N1CCN(C(=O)c2cc(-c3ccc(Br)cc3)on2)CC1,1.9% (inactive),1.65
CCN(CC)c1ccc(/C=N/NC(=O)CNC(=O)c2cccs2)cc1,1.55% (inactive),1.15
CN1CCC(CN)(N2CCN(c3ccccc3)CC2)CC1,1.95% (inactive),1.25
COc1ccc(-c2ccc(OC(=O)NC3CCS(=O)(=O)C3)cc2)cc1 (stereo not given),2.2% (inactive),0.5
Fc1cccc(Cl)c1CSc1ccc(-c2ccco2)nn1,1.2% (inactive),0.8
CCc1noc(C)c1C(=O)Nc1nc(-c2ccccc2)cs1,1.4% (inactive),1
O=C1c2ccccc2C(=O)N1Cc1cc(-c2ccccc2Cl)no1,2.85% (inactive),1.25
COc1ccc(N(CC(=O)NC2CCCCCCC2)S(=O)(=O)c2c(C)nn(C)c2C)cc1,1.75% (inactive),0.95
O=C(Cn1cc(-c2nnnn2-c2ccc(Cl)cc2)c(=O)c2ccccc21)c1ccccc1,3.55% (inactive),2.6
Cc1nn(-c2cc(Cl)ccc2N)c(=O)c2ccccc12,1.3% (inactive),1
CC1CCCC(NC(=O)CN2CCN(Cc3ccc(Cl)cc3)C2=O)C1C (stereo not given),4.75% (inactive),2.6
COc1ccc(-c2nnc(SCC(=O)c3cccs3)o2)c(OC)c1,4.75% (inactive),1.2
COc1ccc2nc(N3CCN(C(=O)c4ccc([N+](=O)[O-])o4)CC3)sc2c1,3.05% (inactive),0
C/C(=C\c1ccccc1)C1NC(=O)c2c(sc3c2CCCC3)N1 (stereo not given),1.1% (inactive),0.75
CN1OC(COC(=O)c2ccc(Cl)cc2)CC1c1ccccc1 (stereo not given),1.05% (inactive),0.8
O=C(CN1C(=O)NC(Cc2c[nH]c3ccccc23)C1=O)Nc1ccccc1C(F)(F)F (stereo not given),1.7% (inactive),1.2
O=C(NCCN=C1NS(=O)(=O)c2ccccc21)c1ccc(S(=O)(=O)N2CCOCC2)cc1,1.35% (inactive),1.3
O=C(Nc1ccccc1N1CCN(c2ccccc2)CC1)c1cccc(F)c1,0.9% (inactive),0.65
CC(C)OC(=O)CN1C(=O)C(=O)c2ccccc21,2.4% (inactive),0.55
O=C(NC(=O)c1ccccc1)Nc1ccccc1O,5.8% (inactive),0.95
O[C@H]1C[C@H](c2ccc(Cl)cc2)N(Cc2cccs2)C[C@@H]1n1cc(C2CC2)nn1,18.4% (active),13.1
O=S(=O)(c1ccc(Br)cc1)c1nc(-c2ccccc2)oc1NCc1cccnc1,50.5% (inactive),50.2
CN(C(=O)c1cccc([N+](=O)[O-])c1)c1ccccc1C(=O)NCc1ccccc1,1.65% (inactive),1.35
O=C(CN1CCN(C2CCCCC2)CC1)Nc1ccccc1N1CCCCC1,1.2% (inactive),0.65
O=C(NCC1CCCCC1)NCC1CCCCC1,0.8% (inactive),0.5

Compound,differentiation response,double positive cells [%]
CCc1c(C)sc(NC(=O)c2cccs2)c1C(N)=O,7.25% (inactive),5.9
COc1cccc(NC(=O)[C@H](Cc2c[nH]c3ccccc23)NC(=O)[C@@H]2Cc3ccccc3CN2)c1,5% (active),4.8
Cc1ccc(C)c(S(=O)(=O)N2CCN(c3ncnc4sccc34)CC2)c1,5.55% (inactive),0
CCOC(=O)c1c(-c2ccc(C)cc2)csc1/N=C(\C)C1=C(O)c2ccccc2C1=O,12.2% (inactive),3.3
CSc1nnc(-c2ccncc2)n1CCCN1CCCC1=O,1.75% (inactive),1.15
N#C/C(=C/c1ccc(N2CCCCC2)o1)C(=O)NCCc1c[nH]c2ccccc12,78.8% (inactive),5.25
COc1cc(N=Cc2c(O)[nH]c3ccccc23)cc(OC)c1OC,0% (inactive),0
CN(C(=O)CSc1nnc(C2CC2)n1C)C1CCCc2ccccc21 (stereo not given),2.6% (inactive),2.05
CCOC(=O)C(C(=O)OCC)C(C#N)c1ccccc1 (stereo not given),1% (inactive),0.7
O=c1oc2ccccc2cc1-c1csc(Nc2ccc(O)cc2)n1,27.4% (inactive),12.5
CC(=O)Nc1ccc(S(=O)(=O)Nc2ccc(N3CCOCC3)c(F)c2)cc1,1.45% (inactive),1
CC(CNc1ccc([N+](=O)[O-])cc1)NC(=O)c1ccccc1Br (stereo not given),1.65% (inactive),1
C=CCNc1nnc(SCC(=O)N2CCCCC2)c2ccccc12,2.2% (inactive),1.55
CC(=O)Nc1ccc(S(=O)(=O)Nc2ccc(N3CCCCC3)cc2)cc1,0% (inactive),0
CC1=C(C(N)=O)C(c2ccc3c(c2)OCO3)n2nc(-c3cccc(C)c3)nc2N1 (stereo not given),4.8% (inactive),5.05
Cn1c(CNC(=O)c2ccccc2F)nnc1SCc1ccc(F)cc1,2.7% (inactive),1.1
Cc1ccc(C(=O)NC2CCCC(C)C2C)cc1S(=O)(=O)N1CCCCC1 (stereo not given),4.6% (inactive),3.95
CC(C)CNC(=O)COC(=O)/C=C/c1ccccc1[N+](=O)[O-],1.45% (inactive),1.2
CC#CC[N+](C)(C)CCCCCC,5.9% (inactive),3.9
Cc1ccc(-c2nc(C#N)c(NCCCn3ccnc3)o2)cc1,1.5% (inactive),1.1
CC(=O)N1c2ccc(S(=O)(=O)N3CCCC(C(=O)Nc4cccc(F)c4)C3)cc2CC1C (stereo not given),1.45% (inactive),0.95
COC(=O)CN(c1cccc(C(C)=O)c1)S(C)(=O)=O,2.05% (inactive),1.5
CCOC(=O)C1=C(CN2CCc3ccccc32)NC(=O)NC1c1cccc([N+](=O)[O-])c1 (stereo not given),12.3% (active),8.95
Cc1ccc(OS(=O)Nc2cccc3nccnc23)cc1 (stereo not given),1.6% (inactive),0.85
COc1ccc(C(=O)N(Cc2ccccc2)c2ccc(C)cc2)cc1S(=O)(=O)N1CCOCC1,1.9% (inactive),0.95
CC(C)C(=O)N1CCN(c2nc(-c3ccccc3)c3c(c2C#N)CC(C)(C)OC3)CC1,1.8% (inactive),1.6
CC(C)(C)OC(=O)CNC(=O)c1[nH]cnc1C(=O)N[C@@H](Cc1ccccc1)C(=O)OCc1ccccc1,1.85% (inactive),1.95

Compound,differentiation response,double positive cells [%]
COc1cc(/C=C2/SC(=S)N(Cc3ccccc3)C2=O)cc(OC)c1O,2.8% (inactive),0.4
Cc1cc(NC(=O)CSc2nc(C(C)C)nc3sc4c(c23)CCC(C)C4)no1 (stereo not given),1.5% (inactive),1.25
Cc1ccc2c(c1)C1C[N+](C)(CC(=O)c3ccccc3)CCC1N2C(=O)c1ccccc1Cl (stereo not given),4.1% (inactive),2.05
CCOC(=O)c1c(-c2ccccc2)oc2ccc(OCC(=O)NN)cc12,2.65% (inactive),0.85
Cc1ccc2c(c1)c1ncn(Cc3ccc(F)cc3)c(=O)c1n2C,2% (inactive),0.8
Cc1cc(C)c(S(=O)(=O)NCC2CCC(C(=O)NCc3ccc4c(c3)OCO4)CC2)c(C)c1 (stereo not given),3.7% (inactive),1.35
Cc1cccc(C)c1NC(=O)CCS(=O)(=O)c1cccc2nsnc12,2% (inactive),1.5
CCCC(=O)Nc1c(O)c2ccccc2[nH]c1=O,1.45% (inactive),1.1
Cc1cccc(-n2c(SCC(=O)Nc3cccc(S(=O)(=O)NC4=NCCCCC4)c3)nc3ccccc3c2=O)c1C,17.3% (inactive),0.7
Cc1ccc2nc(-c3ccccn3)cc(C(=O)Nc3ccc4c(c3)OCO4)c2c1,1.4% (inactive),0.8
O=S(=O)(NCc1cccnc1)c1ccc(Cl)nc1,1.35% (inactive),1.1
CCN(CC)C(=O)CSC(Nc1cccc(F)c1)=C(C#N)C#N,13.7% (inactive),0.9
CCCCSc1nc2c(c(=O)n1CC)SC(C)C2 (stereo not given),1.7% (inactive),0.9
Cc1ccc(-n2nc3cc(C)c(NC(=O)c4cccnc4)cc3n2)cc1,5.4% (inactive),1.05
COc1cccc(NC(=S)NCc2ccccn2)c1,1.3% (inactive),1.3
CCN(CC)CC(=O)c1c[nH]c2ccc(OC)cc12,1.4% (inactive),0.9
Cc1nc(C)c(-c2nnc(-c3cccc(S(=O)(=O)N(C)C)c3)o2)cc1C(=O)NN,4.1% (inactive),1.3
O[C@H]1CN(Cc2cccs2)[C@@H](c2ccc(Cl)cc2)C[C@@H]1n1cc(C2CC2)nn1,1.4% (inactive),1.1
CCC1CCCCN1CCCNC(=O)Cn1nc(-c2ccccc2)ccc1=O (stereo not given),3.1% (inactive),2.25
COc1cc(/C=C(\C#N)c2nc3ccccc3[nH]2)ccc1O,20.1% (inactive),1.25
CC(C)c1nc2ccc(C(=O)O)cc2[nH]1,1.95% (inactive),1.8
COCCCn1c(=O)/c(=C/c2ccccc2OC(C)C)s/c1=C(\C#N)C(=O)Nc1ccc(C(=O)O)cc1,3.5% (inactive),1.7
COc1ccccc1CNC(=O)c1cc(-c2cc(Cl)ccc2C)n[nH]1,0.15% (inactive),0
COc1ccc(S(=O)(=O)N2CCC(C(=O)N3CCc4ccccc4C3)CC2)cc1OC,1% (inactive),1
O=C(Nc1cccc(-c2nc3ncccc3o2)c1)c1ccco1,1% (inactive),0.45
CCOc1ccc(NC(=O)CSc2nc3c(c(=O)n2-c2ccccc2OC)SCC3)cc1,2.25% (inactive),1.4
